Source: PubChem BioAssay (NCATS)
Records with an inconclusive call do not appear. Values without a mark were called inactive. Activity calls are given as the source filed them. The call rests on the fitted dose curve; in most records, active means well fitted inhibition curve with a large enough effect; inconclusive means small, poorly fitted or top-dose-only effect; inactive means flat fitted curve, though single readings scatter.

Biological target: Luciferin 4-monooxygenase (Photinus pyralis) (UniProt P08659)
Test: Biochemical firefly luciferase enzyme assay for NPC (AID 624030); further: nearly all actives have a fitted effect of over 70% in size;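 on activity change, negative = inhibition: purified P. pyralis luciferase at 10 nM with luciferin and ATP substrate; 0% = DMSO and -100% = full luciferase inhibition by PTC124 control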
Conditions: purified P. pyralis luciferase, luminescence, 5 min; series mostly up to 58.6 µM; activity change, negative = inhibition: at the top concentration
Procedure, shortened: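 Counter-screen for direct inhibition of the luciferase enzyme by approved-drug library compounds, run at 10 nM enzyme in 50 mM Tris acetate (final). Luminescence was read within 5 min of enzyme-buffer addition and normalized to PTC124 versus DMSO (0%).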
Potency means the concentration at half of the fitted maximal effect.

Sequence of Luciferin 4-monooxygenase (Photinus pyralis) (P08659 whole entry, looked up): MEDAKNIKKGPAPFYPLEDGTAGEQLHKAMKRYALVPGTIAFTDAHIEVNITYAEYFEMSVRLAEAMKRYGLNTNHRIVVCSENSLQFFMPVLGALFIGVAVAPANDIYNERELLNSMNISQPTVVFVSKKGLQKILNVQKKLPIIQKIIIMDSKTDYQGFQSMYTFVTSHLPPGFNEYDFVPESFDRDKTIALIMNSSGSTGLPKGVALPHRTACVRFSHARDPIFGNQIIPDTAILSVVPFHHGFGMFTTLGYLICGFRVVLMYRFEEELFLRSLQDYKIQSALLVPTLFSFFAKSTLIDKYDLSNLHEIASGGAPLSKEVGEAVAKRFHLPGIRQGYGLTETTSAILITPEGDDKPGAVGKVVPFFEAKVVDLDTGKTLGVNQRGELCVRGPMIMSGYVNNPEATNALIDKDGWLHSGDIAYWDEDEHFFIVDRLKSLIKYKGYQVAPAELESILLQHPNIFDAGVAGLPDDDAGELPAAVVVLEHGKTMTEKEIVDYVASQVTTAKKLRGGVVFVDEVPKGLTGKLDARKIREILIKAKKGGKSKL

| SMILES | activity change, negative = inhibition | Potency |
| --- | --- | --- |
| CN[C@@H]1CCc2[nH]c3ccc(C(N)=O)cc3c2C1 | -6.29% | – |
| CCOC(=O)Cc1cccc(-c2cc(CCCCCCc3ccc(O[C@H]4O[C@H](COC(C)=O)[C@@H](OC(C)=O)[C@H](OC(C)=O)[C@@H]4OC(C)=O)c(-c4cccc(CC(=O)OCC)c4)c3)ccc2O[C@H]2O[C@H](COC(C)=O)[C@@H](OC(C)=O)[C@H](OC(C)=O)[C@@H]2OC(C)=O)c1 | 0.983% | – |
| Nc1c(CC(=O)O)cccc1C(=O)c1ccccc1 | – | inactive |
| CCCCCCCCCCCCCCCC(=O)OC[C@@H](COP(=O)([O-])OCC[N+](C)(C)C)OC(=O)CCCCCCCCCCCCCCC | -0.9% | – |
| CC(=O)OC[C@H]1O[C@@H](O[C@H]2[C@H](O)[C@@H](OC(=O)c3ccccc3C(=O)O)[C@H](O)O[C@@H]2COC(C)=O)[C@H](O)[C@@H](OC(=O)c2ccccc2C(=O)O)[C@@H]1O | -1.48% | – |
| CCCCCCCCCCCCCCCCCC(=O)[O][Al] | -2.65% | – |
| CCOC(=O)Nc1ccc2c(c1)N(C(=O)CN(C)C)c1ccccc1CC2 | -4.43% [at 123 µM] | – |
| O.O=C([O-])CC([S-])C(=O)[O-].[Au+].[Na+].[Na+] (centres undefined) | -0.384% | – |
| CN1CC(O)c2cc(N=NC(N)=O)c(O)cc21 (centres undefined) | -3.68% | – |
| Cc1ccc(C2(O)CCN(CCCC(=O)c3ccc(F)cc3)CC2)cc1 | 1.91% | – |
| NNc1nnc(Cc2ccncc2)c2ccccc12 | – | 5.1 µM (active) |
| CCCC(=O)N1CCCN(c2nc(N)c3cc(OC)c(OC)cc3n2)CC1 | -9.35% | – |
| OC(CN1CCCCC1)c1cc(-c2ccccc2)on1 (centres undefined) | -8.42% | – |
| CCN1CCCC1CNC(=O)c1cc(S(=O)(=O)CC)ccc1OC (centres undefined) | -0.307% | – |
